GPR151 activ = activators of human GPR151, primary screen, cell-based, PathHunter beta-arrestin, luminescence; activation, % at 11.2 µM; PathHunter beta-arrestin GPR151 cells; G-protein coupled receptor 151 (Homo sapiens), Q8TDV0; 1% of 650,000 active; in the data active = activation above about 4.9%;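 also: 0% = median of compound wells and 100% = cells with positive control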
FBW7 activator = FBW7 E3 ligase activators, primary screen, biochemical, AlphaScreen, human. F-box/WD repeat-containing protein 7 (Homo sapiens), Q969H0. AlphaScreen FBW7–phospho-cyclin E peptide binding, activator screen. normalized activity (activation), % at 26.1 µM. 0.13% of 650,000 active. AID 1259310, 2017; in the data active = normalized activity above about 1.9%;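 also: purified mutant Fbw7 with reduced substrate affinity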
TEAD-YAP block = TEAD-YAP interaction inhibition, primary screen, TEAD-YAP interaction inhibitor project, luminescence, HEK-TIYL cells | TEAD-Gal4/YAP UAS-luciferase luminescence | inhibition, % at 9.12 µM | 1.4% of 640,000 active; in the data active = inhibition above about 32%;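 also: 0% = median of test compound wells and 100% = reference inhibitor wells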
MITF inh = MITF inhibitors, primary screen, biochemical, AlphaScreen, human. inhibition, % at 2.6 µM. 0.91% of 650,000 active. Microphthalmia-associated transcription factor (Homo sapiens), O75030. AlphaScreen MITF homodimerization, bead proximity signal; in the data active = inhibition above about 50%;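 also: 0% = vehicle wells with protein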
Target sequence (O75030 whole entry, looked up): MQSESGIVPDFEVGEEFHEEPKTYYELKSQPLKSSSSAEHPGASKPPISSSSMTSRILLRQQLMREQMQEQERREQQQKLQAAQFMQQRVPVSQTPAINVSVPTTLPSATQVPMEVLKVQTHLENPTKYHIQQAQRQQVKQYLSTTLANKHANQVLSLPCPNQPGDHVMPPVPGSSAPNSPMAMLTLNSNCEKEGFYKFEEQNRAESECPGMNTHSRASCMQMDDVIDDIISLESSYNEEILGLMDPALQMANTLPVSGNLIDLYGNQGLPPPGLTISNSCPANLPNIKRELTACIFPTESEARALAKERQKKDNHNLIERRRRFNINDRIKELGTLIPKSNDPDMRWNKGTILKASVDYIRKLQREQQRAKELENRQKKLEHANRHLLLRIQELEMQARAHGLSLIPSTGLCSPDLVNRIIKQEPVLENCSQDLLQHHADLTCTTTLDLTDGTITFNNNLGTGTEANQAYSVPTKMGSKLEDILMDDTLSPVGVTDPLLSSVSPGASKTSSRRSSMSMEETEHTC
MITF inh conf = MITF inhibitors, retest of hits, confirmation, biochemical, AlphaScreen, triplicate | shares compounds with MITF inh | AlphaScreen MITF homodimerization, biotin/His-MITF beads | inhibition, % at 2.6 µM | 16% of 4,700 active;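 active = inhibition above a cutoff derived from the DMSO control wells, cut at about 28% in these data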;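 also: 0% = MITF dimer wells with DMSO only; inhibitors lower the bead chemiluminescence by keeping MITF from dimerizing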
AlphaScreen DR = AlphaScreen optical interference compounds, dose response, counter-screen, biochemical, HTS | shares compounds with MITF inh | AlphaScreen optical interference counterscreen, cell-free | IC50, µM | 6% of 480 active | AID 1259373, 2018; call rule not given here
AS interf ctr = AlphaScreen optical interference compounds, counter-screen for MITF inhibitor project, biochemical, triplicate | inhibition, % at 2.6 µM | AID 1259376, 2018 | shares compounds with MITF inh | 7.6% of 4,700 active | LysRS AlphaScreen counterscreen, signal interference;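 active = inhibition above a cutoff derived from the DMSO control wells, cut at about 30% in these data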
* marks the source's active call; other numbers are inactive results; nt = no result shown. A selection: hits, their analogues and other compounds. The true share with any hit is near 3.5%.

SMILES	GPR151 activ	FBW7 activator	TEAD-YAP block	MITF inh	MITF inh conf	AS interf ctr	others
CC(C)OCCCNC(=O)c1cc2c(Cl)nc3ccccc3c2s1	0	0	-5	22	nt	nt
COc1ccc(-c2cc(C(=O)N/N=C(\C)c3ccc(Cl)cc3)[nH]n2)cc1	0	0	20	0	nt	nt
Cc1n[nH]c(=O)nc1NNc1ccc(C(=O)O)cc1	-2	0	-1	56*	32*	10	AlphaScreen DR=>6.5
COc1cccc(NC(=O)CSc2nnc(Cc3ccccc3)o2)c1	-2	0	1	-9	nt	nt
O=C(CSc1nnc2ncccn12)N1CCN(C(=O)c2ccco2)CC1	2	0	-13	5	nt	nt
Cc1ccc(C)c2c1CC(C)(C)NC2=S	-1	0	0	70*	8	15
CC(C)NC(=O)C(=O)N/N=C/c1ccc(OCc2ccccc2Cl)cc1	-1	0	-4	55*	-2	-4
Cc1cccc(C)c1NC(=O)CSC1=C(C#N)C(c2ccco2)C2=C(CCCC2=O)N1 (stereo not given)	-1	0	9	14	nt	nt
CCCCn1c(CNC(=O)Cc2ccc(OC)cc2)nnc1SC(C)C(=O)Nc1sc2c(c1C(=O)OCC)CCCC2 (stereo not given)	0	0	-1	-1	nt	nt
Fc1cccc(CN2CCC(N3CCN(c4ccccc4)CC3)CC2)c1	0	0	-2	77*	1	11
COc1ccc(CCNc2ncnc3nc(NCc4cccnc4)[nH]c23)cc1	4	0	12	5	nt	nt
Cc1cccc(S(=O)(=O)NCC(O)c2ccc(C)o2)c1 (stereo not given)	-1	0	7	-4	nt	nt
CCN1CCN(CC(=O)NCc2ccco2)CC1	0	0	9	80*	13	4
CC(C)NC(=O)C1CCN(Cc2cccc(Cl)c2Cl)CC1	1	0	7	54*	-21	-1
CC(=O)c1ccc(-c2ccc(/C=C/[N+](=O)[O-])o2)cc1	0	0	-12	69*	56*	31*
CCOc1ccc(NC(=O)CSC2=C(C#N)C(c3ccco3)C(C(=O)Nc3ccccc3C)=C(C)N2)cc1 (stereo not given)	1	0	7	63*	0	3
O=C(O)CSc1nc2ccccc2n1CC(=O)N1CCOCC1	-1	0	12	17	nt	nt
O=C1c2cccnc2C(=O)N1c1ccc(Br)cc1	-2	-1	7	58*	6	20
CC(=O)c1cccc(NC(=S)NCCn2cc(Cl)cn2)c1	1	0	2	68*	13	9
COc1ccc(-c2nc3n(c2NC(C)(C)C)CCN(C(=O)c2cn[nH]c2C)C3)cc1	0	0	-3	10	nt	nt
O=C(O)c1cccc(-n2cccc2/C=C\[N+](=O)[O-])c1	0	0	-8	63*	59*	6	AlphaScreen DR=>6.5
COCCNc1ccc([N+](=O)[O-])cc1C(=O)N(C)C1CCCCC1	-3	0	-13	12	nt	nt
O=C(c1ccncc1)N1CCN(C2CCCCCC2)CC1	2	0	-1	82*	-2	0
Cc1ccc2c(c1)cc1c(=O)n(CC(=O)NCCCN3CCCCC3)nc(C)n12	0	0	-5	63*	8	10
O=C(CN1C(=O)COc2ccccc21)N(Cc1cccnc1)Cc1cccc(F)c1	0	0	6	-5	nt	nt
Fc1ccc(CN2CCC(N3CCOCC3)CC2)cc1	-1	0	2	61*	-9	1
CCC(C)c1ccc(OCCN2CCN(CC)CC2)cc1 (stereo not given)	1	0	3	56*	8	11
C/C=C/c1ccc(OCC(O)CN2CCN(Cc3ccc4c(c3)OCO4)CC2)c(OC)c1 (stereo not given)	2	0	6	64*	15	14
COc1cccc(CN(CCN(C)C)C(=O)Nc2ccc(-c3cn[nH]c3)cc2)c1	-1	0	-12	1	nt	nt

Screens from PubChem.
